For 4 compounds, outcome and AC50 results are on record in PubChem BioAssay (EPA / NIEHS).

The source made the active and inactive calls. Rule for the calls: active = hit-call score of the fitted dose curve at least 0.9, where 1 is the maximum; inactive = score below 0.9.

A short description of test [1]: ATG_CRE_CIS: Attagene CIS-FACTORIAL HepG2 Assay for human cAMP Responsive Element (CRE) binding protein 3 (AID 2282926). The conditions noted are these: HepG2 CRE cis-reporter, Attagene multiplexed mRNA; actives raise or lower the signal. In short, it runs like this:
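Capillary electrophoresis of 6-FAM-labelled, HpaI-digested PCR products quantified reporter transcripts. These came from HepG2 transiently transfected with cis-element reporters and exposed to test chemicals for 24 hours, with DMSO defining baseline activity.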

The target of test [2] is Aryl hydrocarbon receptor (Homo sapiens) (UniProt P35869). The experiment in a line: ATG_Ahr_CIS: Attagene CIS-FACTORIAL HepG2 Assay for human Aryl Hydrocarbon Receptor (Ahr) (AID 2282930). The following applies: HepG2 AhR cis-factorial reporter transcription; actives raise or lower the signal. The essentials: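 Values derive from bidirectional fitting against DMSO negative control. Underlying signal: cis-element reporter mRNA in transiently transfected HepG2, harvested 24 h post-dose and measured by RT-PCR plus capillary electrophoresis.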
Chain of Aryl hydrocarbon receptor (Homo sapiens) (P35869 whole entry, looked up): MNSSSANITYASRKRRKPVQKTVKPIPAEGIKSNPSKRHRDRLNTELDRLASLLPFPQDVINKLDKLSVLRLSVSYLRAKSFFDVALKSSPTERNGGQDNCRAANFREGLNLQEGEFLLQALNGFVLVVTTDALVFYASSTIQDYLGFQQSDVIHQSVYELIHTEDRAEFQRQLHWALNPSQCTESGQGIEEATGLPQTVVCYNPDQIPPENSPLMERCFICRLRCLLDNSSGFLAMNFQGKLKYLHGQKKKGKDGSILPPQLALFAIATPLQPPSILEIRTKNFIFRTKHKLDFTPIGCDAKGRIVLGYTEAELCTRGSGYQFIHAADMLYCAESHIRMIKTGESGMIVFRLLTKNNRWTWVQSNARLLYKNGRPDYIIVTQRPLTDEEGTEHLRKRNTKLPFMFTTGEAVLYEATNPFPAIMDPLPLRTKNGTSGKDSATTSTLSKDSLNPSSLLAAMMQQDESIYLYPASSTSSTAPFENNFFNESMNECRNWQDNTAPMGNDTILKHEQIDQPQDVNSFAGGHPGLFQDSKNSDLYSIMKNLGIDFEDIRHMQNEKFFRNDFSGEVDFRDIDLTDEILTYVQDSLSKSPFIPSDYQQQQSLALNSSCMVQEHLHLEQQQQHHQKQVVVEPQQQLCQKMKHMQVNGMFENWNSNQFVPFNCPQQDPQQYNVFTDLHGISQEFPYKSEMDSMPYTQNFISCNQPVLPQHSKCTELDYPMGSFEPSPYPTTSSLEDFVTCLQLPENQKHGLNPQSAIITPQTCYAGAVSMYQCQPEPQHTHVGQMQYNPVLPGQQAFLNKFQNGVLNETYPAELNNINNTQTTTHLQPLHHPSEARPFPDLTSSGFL

The nature of test [3]: ATG_AP_1_CIS: Attagene CIS-FACTORIAL HepG2 Assay for human Activator Protein 1 (AP-1) (AID 2282931). The following applies: HepG2 Attagene cis-factorial AP-1 reporter mRNA; actives raise or lower the signal. The essentials:
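Fluorescence of labelled PCR fragments separated by capillary electrophoresis gives reporter mRNA levels. HepG2 with transfected cis-regulated reporter units, 24 h exposure; DMSO serves as baseline for bidirectional curve fits.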

Test [4] is described as follows: ATG_BRE_CIS: Attagene CIS-FACTORIAL HepG2 Assay for human Bone Morphogenetic Protein (BMP) Response Element (BRE) (AID 2282933). The following applies: HepG2 BMP response element reporter, Attagene transcription factor profiling; actives raise or lower the signal. In short, it runs like this:
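Endogenous transcription factor activity at a BMP response element was monitored in transfected HepG2 cells 24 h after dosing. Fluorescent RT-PCR products were resolved by capillary electrophoresis, and activity was fitted in both directions versus DMSO.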

A short description of test [5]: ATG_E_Box_CIS: Attagene CIS-FACTORIAL HepG2 Assay for human Enhancer Box (E-box) (AID 2282936). The conditions noted are these: HepG2 E-box cis-reporter transcription, actives raise or lower the signal. In short, it runs like this:
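Endogenous transcription factor activity was sensed in human HepG2 liver cells through transfected cis-promoter reporter units. After 24 h of dosing, total RNA was reverse-transcribed and reporter cDNA resolved by capillary electrophoresis.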

The nature of test [6]: ATG_M_19_CIS: Attagene CIS-FACTORIAL HepG2 Assay for M19 Transcription Factor (Internal Marker) (AID 2282939). The following applies: HepG2 Attagene CIS-FACTORIAL M19 internal marker reporter; actives raise or lower the signal. In short, it runs like this:
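Background-control endpoint from a multiplexed HepG2 reporter panel. Cells carrying cis-regulated reporter constructs are treated 24 h, then reporter transcripts are amplified, fluorescently labelled and sized by capillary electrophoresis. DMSO defines baseline.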

Test [7] is described as follows: ATG_GLI_CIS: Attagene CIS-FACTORIAL HepG2 Assay for human Zinc Finger Protein GLI1 (AID 2282945). The following applies: HepG2, Attagene cis-factorial reporter mRNA, GLI element; actives raise or lower the signal. In short, it runs like this:
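HepG2 cells transiently transfected with cis-promoter multiplexed reporter units report endogenous transcription factor activity. After 24 h chemical exposure, reporter mRNA was quantified by RT-PCR, 6-FAM labelling, HpaI digestion and capillary electrophoresis, with bidirectional fitting against DMSO.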

For test [8], the target named is Hypoxia-inducible factor 1-alpha (Homo sapiens) (UniProt Q16665). The experiment in a line: ATG_HIF1a_CIS: Attagene CIS-FACTORIAL HepG2 Assay for human Hypoxia Inducible Factor 1 (HIF1A) (AID 2282951). The following applies: HepG2 Attagene cis-factorial HIF1a reporter transcription; actives raise or lower the signal. In short, it runs like this: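 HepG2, transient cis-reporter library, 24 h dosing. RNA → RT (oligo dT) → PCR → 6-FAM primer extension → HpaI → CE. Bidirectional curve fit vs DMSO.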
Chain of Hypoxia-inducible factor 1-alpha (Homo sapiens) (Q16665 whole entry, looked up): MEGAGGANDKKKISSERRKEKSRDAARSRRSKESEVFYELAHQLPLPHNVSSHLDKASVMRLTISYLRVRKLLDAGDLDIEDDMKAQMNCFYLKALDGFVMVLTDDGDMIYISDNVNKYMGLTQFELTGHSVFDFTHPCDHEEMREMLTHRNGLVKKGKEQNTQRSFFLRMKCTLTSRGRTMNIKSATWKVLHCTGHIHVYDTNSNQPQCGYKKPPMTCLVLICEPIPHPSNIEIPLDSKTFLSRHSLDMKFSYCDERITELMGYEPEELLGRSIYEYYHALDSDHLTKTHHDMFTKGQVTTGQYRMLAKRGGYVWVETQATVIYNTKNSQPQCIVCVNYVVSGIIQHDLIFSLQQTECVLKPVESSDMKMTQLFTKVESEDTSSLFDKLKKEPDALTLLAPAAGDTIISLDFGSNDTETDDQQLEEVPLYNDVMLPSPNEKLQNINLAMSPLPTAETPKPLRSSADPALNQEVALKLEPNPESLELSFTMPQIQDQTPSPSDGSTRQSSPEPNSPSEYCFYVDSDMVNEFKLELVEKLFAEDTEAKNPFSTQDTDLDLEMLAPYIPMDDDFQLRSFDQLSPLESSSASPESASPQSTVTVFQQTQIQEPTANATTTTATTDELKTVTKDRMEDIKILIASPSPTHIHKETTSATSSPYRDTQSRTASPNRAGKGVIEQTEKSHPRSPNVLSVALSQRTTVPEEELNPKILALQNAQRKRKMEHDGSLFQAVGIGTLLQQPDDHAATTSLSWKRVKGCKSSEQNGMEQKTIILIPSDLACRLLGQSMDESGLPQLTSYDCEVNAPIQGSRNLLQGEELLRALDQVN

Test [9] deals with Hepatocyte nuclear factor 6 (Homo sapiens) (UniProt Q9UBC0). Kind of test: ATG_HNF6_CIS: Attagene CIS-FACTORIAL HepG2 Assay for human Hepatocyte Nuclear Factor 6 (HNF6) (AID 2282952). The conditions noted are these: HepG2 Attagene cis-factorial HNF6 reporter transcription; actives raise or lower the signal. The essentials: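 Activity values derive from bidirectional fitting against DMSO of reporter mRNA levels, measured by capillary electrophoresis of labelled RT-PCR products from HepG2 cells exposed 24 h.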
Chain of Hepatocyte nuclear factor 6 (Homo sapiens) (Q9UBC0 whole entry, looked up): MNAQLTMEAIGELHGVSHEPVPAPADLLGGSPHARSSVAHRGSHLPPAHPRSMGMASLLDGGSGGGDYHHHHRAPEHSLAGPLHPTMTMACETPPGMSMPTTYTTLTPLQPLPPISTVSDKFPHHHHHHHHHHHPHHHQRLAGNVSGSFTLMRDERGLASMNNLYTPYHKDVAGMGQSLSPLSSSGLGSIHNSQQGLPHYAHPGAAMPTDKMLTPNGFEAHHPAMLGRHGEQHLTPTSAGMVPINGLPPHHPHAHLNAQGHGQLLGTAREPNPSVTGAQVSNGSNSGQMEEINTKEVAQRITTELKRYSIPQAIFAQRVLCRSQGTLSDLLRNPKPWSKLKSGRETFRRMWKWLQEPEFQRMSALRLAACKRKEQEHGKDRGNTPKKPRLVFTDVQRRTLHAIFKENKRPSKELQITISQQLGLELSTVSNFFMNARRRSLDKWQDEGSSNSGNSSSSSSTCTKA

In test [10] the target is Heat shock factor protein 1 (Homo sapiens) (UniProt Q00613). The experiment in a line: ATG_HSE_CIS: Attagene CIS-FACTORIAL HepG2 Assay for human Heat Shock Transcription Factor 1 (HSE) (AID 2282953). The conditions noted are these: HepG2 HSE cis-reporter, Attagene RNA transcription; actives raise or lower the signal. In short, it runs like this:
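Cells were transfected with cis-element-driven reporter constructs, dosed for 24 h, then total RNA was reverse-transcribed and reporter cDNA amplified, FAM-labelled and digested with HpaI. Fragments were resolved by capillary electrophoresis; gain or loss was fitted against DMSO.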

Test [11] is described as follows: ATG_TA_CIS: Attagene CIS-FACTORIAL HepG2 Assay for human TA Basal Promoter (AID 2282964). The following applies: HepG2 Attagene CIS-factorial TA basal promoter reporter; actives raise or lower the signal. The essentials: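 Steps: transfect HepG2 with MRTUs; dose 24 h; isolate RNA, DNase-treat, reverse-transcribe; PCR and FAM-label reporter cDNA; digest with HpaI 2h at 37 C; run capillary electrophoresis. Activity fitted both directions against DMSO.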

Test [12] can be described thus: ATG_VDRE_CIS: Attagene CIS-FACTORIAL HepG2 Assay for human Vitamin D Receptor Element (VDRE) (AID 2282968). The following applies: HepG2 VDRE cis-reporter transcription, actives raise or lower the signal. In short, it runs like this: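 Steps: transfect HepG2 with multiple reporter transcription units; dose chemicals 24 h; isolate RNA; RT-PCR; label with 6-FAM primer extension; HpaI digest; capillary electrophoresis. Curves fitted both directions against DMSO.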

Test [13] has as its target X-box-binding protein 1 (Homo sapiens) (UniProt P17861). Kind of test: ATG_Xbp1_CIS: Attagene CIS-FACTORIAL HepG2 Assay for human X-box Binding Protein 1 (XBP1) (AID 2282972). The conditions noted are these: HepG2 XBP1 cis-element reporter, Attagene multiplex; actives raise or lower the signal. In short, it runs like this:
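Changes in reporter transcript abundance, read by RT-PCR and capillary electrophoresis, reflect endogenous transcription factor activity. Transfected HepG2 cells received compound for 24 hours; DMSO defined baseline for bidirectional analysis.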

Test [14] has as its target Nuclear respiratory factor 1 (Homo sapiens) (UniProt Q16656). The experiment in a line: ATG_NRF1_CIS: Attagene CIS-FACTORIAL HepG2 Assay for human Nuclear Respiratory Factor 1 (NRF1) Orphan Gene (AID 2282987). The following applies: HepG2 NRF1 cis-element reporter, Attagene multiplex; actives raise or lower the signal. In short, it runs like this: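 Human hepatoma HepG2 cells carrying transfected promoter-regulated reporter units were incubated with test chemicals for 24 h. Reporter transcripts were measured by RT-PCR plus capillary electrophoresis, and endpoints derived by bidirectional fitting with DMSO as baseline.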

Test [15] has as its target Myc proto-oncogene protein (Homo sapiens) (UniProt P01106). The experiment in a line: ATG_Myc_CIS: Attagene CIS-FACTORIAL HepG2 Assay for human Myelocytomatosis (Myc) Proto-Oncogene Transcription Factor (AID 2282990). The following applies: HepG2, Attagene cis-reporter transcription factor activity; actives raise or lower the signal. In short, it runs like this: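 Multiplexed cis-reporter transcription in HepG2 cells after 24 h chemical treatment. Reporter mRNA measured by RT-PCR and capillary electrophoresis fluorescence; activity fitted bidirectionally against DMSO control.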

Test [16] is described as follows: ATG_NRF2_ARE_CIS: Attagene CIS-FACTORIAL HepG2 Assay for human Nuclear Factor Erythroid 2 Related Factor 2 (NFR2) response to Antioxidant Response Elements (ARE) (AID 2282992). The following applies: HepG2 Attagene ARE/NRF2 reporter, transcription factor activity; actives raise or lower the signal. In short, it runs like this:
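Using transiently transfected HepG2 cells exposed for 24 h, reporter mRNA levels were determined by RT-PCR with fluorescent primer extension and capillary electrophoresis, analysed for gain or loss of signal against DMSO.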

Test [17] is described as follows: ATG_Oct_MLP_CIS: Attagene CIS-FACTORIAL HepG2 Assay for human Octamer-Binding Transcription Factor (Oct) (AID 2282993). The following applies: HepG2 Attagene cis-factorial Oct reporter, mRNA; actives raise or lower the signal. The essentials: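 Multiplexed cis-reporter assay in human liver HepG2 cells, 24 h incubation. Reporter RNA amplified and labelled, then resolved by capillary electrophoresis; DMSO serves as negative control and baseline.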

Test [18] addresses Cellular tumor antigen p53 (Homo sapiens) (UniProt P04637). The experiment in a line: ATG_p53_CIS: Attagene CIS-FACTORIAL HepG2 Assay for human p53 Transcription Factor (AID 2282994). The following applies: HepG2 p53 cis-element reporter, Attagene mRNA; actives raise or lower the signal. In short, it runs like this: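 In HepG2 cells, reporter transcription units under cis-regulatory promoters were transiently introduced. Following 24 h treatment, RNA was processed to labelled, digested cDNA fragments read by capillary electrophoresis; fitting was bidirectional versus DMSO.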

The nature of test [19]: ATG_M_06_CIS: Attagene CIS-FACTORIAL HepG2 Assay for M06 Transcription Factor (Internal Marker) (AID 2282950). The conditions noted are these: HepG2 Attagene CIS-FACTORIAL M06 internal marker reporter; actives raise or lower the signal. In short, it runs like this:
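Steps: transfect HepG2 with multiplexed cis-element reporter constructs; dose chemical 24 h; extract RNA with DNase treatment; reverse-transcribe, PCR-amplify, 6-FAM label, HpaI digest; separate fragments by capillary electrophoresis. Activity fitted both directions versus DMSO.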

Chain of Nuclear respiratory factor 1 (Homo sapiens) (Q16656 whole entry, looked up): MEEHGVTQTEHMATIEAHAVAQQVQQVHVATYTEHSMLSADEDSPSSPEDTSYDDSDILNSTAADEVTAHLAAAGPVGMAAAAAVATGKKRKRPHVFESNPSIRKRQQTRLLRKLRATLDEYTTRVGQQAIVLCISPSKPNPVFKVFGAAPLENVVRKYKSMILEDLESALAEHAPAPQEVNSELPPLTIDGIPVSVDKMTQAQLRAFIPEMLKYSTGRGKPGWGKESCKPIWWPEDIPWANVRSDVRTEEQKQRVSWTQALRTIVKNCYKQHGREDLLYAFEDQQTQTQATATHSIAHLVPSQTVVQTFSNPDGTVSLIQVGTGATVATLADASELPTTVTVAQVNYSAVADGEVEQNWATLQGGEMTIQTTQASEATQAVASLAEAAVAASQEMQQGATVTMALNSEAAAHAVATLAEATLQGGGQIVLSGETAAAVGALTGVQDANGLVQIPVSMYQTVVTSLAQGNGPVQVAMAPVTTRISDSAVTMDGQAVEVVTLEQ
Chain of Myc proto-oncogene protein (Homo sapiens) (P01106 whole entry, looked up): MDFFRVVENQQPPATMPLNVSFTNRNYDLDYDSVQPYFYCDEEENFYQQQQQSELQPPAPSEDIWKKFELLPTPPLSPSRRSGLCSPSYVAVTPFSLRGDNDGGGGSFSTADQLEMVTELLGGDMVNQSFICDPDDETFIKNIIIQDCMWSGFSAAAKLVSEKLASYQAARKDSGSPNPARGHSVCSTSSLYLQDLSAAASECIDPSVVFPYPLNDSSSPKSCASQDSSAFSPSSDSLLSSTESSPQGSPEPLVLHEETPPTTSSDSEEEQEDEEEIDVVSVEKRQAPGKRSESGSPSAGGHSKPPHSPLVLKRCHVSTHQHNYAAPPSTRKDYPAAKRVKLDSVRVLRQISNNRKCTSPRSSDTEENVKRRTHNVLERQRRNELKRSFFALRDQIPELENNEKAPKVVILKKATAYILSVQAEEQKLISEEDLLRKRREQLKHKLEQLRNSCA
Chain of Heat shock factor protein 1 (Homo sapiens) (Q00613 whole entry, looked up, the tested form may be a part): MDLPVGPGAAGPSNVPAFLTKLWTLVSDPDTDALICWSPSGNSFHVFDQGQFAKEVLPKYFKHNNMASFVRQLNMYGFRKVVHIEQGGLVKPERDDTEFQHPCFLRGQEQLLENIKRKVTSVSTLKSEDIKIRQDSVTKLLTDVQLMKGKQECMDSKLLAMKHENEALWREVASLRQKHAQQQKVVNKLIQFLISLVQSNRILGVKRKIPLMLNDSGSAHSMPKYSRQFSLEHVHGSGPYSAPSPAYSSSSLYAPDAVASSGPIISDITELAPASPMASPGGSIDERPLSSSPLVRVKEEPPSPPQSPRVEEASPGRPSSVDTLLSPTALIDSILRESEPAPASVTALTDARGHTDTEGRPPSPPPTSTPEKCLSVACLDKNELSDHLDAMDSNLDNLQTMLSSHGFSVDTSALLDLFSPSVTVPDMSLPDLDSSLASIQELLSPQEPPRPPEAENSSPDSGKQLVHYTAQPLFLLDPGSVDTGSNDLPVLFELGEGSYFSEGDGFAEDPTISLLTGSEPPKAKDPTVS
Chain of Cellular tumor antigen p53 (Homo sapiens) (P04637 whole entry, looked up, the tested form may be a part): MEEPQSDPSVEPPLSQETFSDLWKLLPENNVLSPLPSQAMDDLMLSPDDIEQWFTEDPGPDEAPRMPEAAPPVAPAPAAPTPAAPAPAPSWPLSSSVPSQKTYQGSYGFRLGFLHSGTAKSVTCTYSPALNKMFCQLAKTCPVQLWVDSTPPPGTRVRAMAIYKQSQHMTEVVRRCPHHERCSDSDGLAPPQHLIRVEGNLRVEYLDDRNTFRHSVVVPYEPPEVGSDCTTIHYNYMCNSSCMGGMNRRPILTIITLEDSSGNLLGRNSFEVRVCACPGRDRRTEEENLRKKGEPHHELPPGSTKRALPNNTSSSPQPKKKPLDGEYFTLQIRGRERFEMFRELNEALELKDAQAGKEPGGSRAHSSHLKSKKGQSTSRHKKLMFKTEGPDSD
Chain of X-box-binding protein 1 (Homo sapiens) (P17861 whole entry, looked up): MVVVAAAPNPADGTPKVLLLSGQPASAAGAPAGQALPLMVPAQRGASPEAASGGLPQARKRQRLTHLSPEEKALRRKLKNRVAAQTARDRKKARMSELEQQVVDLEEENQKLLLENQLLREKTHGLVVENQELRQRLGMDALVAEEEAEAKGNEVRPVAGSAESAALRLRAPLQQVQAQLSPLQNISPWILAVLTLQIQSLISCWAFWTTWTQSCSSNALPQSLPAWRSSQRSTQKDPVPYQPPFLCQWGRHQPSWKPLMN

As a reminder, the AC50 is the midpoint of the concentration-response curve, whichever way the signal moves. With `Nc1ccc([N+](=O)[O-])cc1N`, the compound was called inactive in test [1], in test [3], in test [4], in [5], in test [6] and in test [7]. Besides, the outcome in [8], in test [9], in test [10], in test [11], in test [12] and in [13] was inactive. Also, the compound was classed as inactive in test [14], in test [15], in test [17] and in test [18]. In addition, the AC50 in test [2] is 24.7 µM (active); in test [16] it was 7.53 µM (active).
Take `O=c1[nH]c(Cl)c(Cl)cc1Cl`: the compound was called inactive in test [1], in [5], in [7], in test [19], in test [9] and in test [10]. For the same compound, the call in [12], in test [13], in test [15], in test [17] and in test [18] was inactive. Besides, the figures for the AC50 in [2], in test [8] and in test [16] were 13.8 µM (active), 59.5 µM (active) and 76.3 µM (active), respectively.
With `O=[N+]([O-])O.O=[N+]([O-])O.[Cd]`, the AC50 in [1] was 1.98 µM (active); in test [3] it was 5.97 µM (active); in test [7], 9.58 µM (active); in test [10], 1.42 µM (active); in test [13], 1.43 µM (active); in test [14], 4.62 µM (active). The AC50 in [15] is 0.962 µM (active); in test [16], 4.12 µM (active); in test [17], 1.16 µM (active). Moreover, the compound was classed as inactive in test [2], in test [4], in test [5], in test [6], in test [19] and in test [8]. For the same compound, the result in test [9] was inactive.
Consider `ClC1=C(Cl)[C@]2(Cl)[C@@H]3[C@@H](Cl)[C@H](Cl)C[C@@H]3[C@@]1(Cl)C2(Cl)Cl`, for which the compound was classed as inactive in test [1], in test [4], in test [5], in [6], in test [9] and in test [10]. Also, the compound was classed as inactive in test [12], in test [13], in test [14], in test [15], in test [16] and in test [17]. Also, in test [18], the compound was called inactive. In [8], the AC50 is 36.6 µM (active).
